For test [1], the system named is Vero E6 infected with SARS-CoV-2. As to the kind of experiment: morphology score (similarity to uninfected cells); higher = more like uninfected cells. The note with it: 24 h.
For test [2] the test system is unchanged. As to the kind of experiment: SARS-CoV-2 infection rate relative to infected DMSO; higher = more infection, active = 60 or less. The note with it: 24 h.

Our source for the morphology score and SARS-CoV-2 infection rate values is the supplement of paper PMC13380429.

In test [1], `Cc1sc(N)c(C(=O)c2cccc(C(F)(F)F)c2)c1C` (10 µM) had a morphology score of -0.0662. The SARS-CoV-2 infection rate in test [2] is 99% (inactive).
As to `CN1C2CCCC1CC(NC(=O)c1nn(C)c3ccccc13)C2` (configuration not stated) [granisetron] (10 µM), the morphology score in test [1] was -0.16. Moreover, the SARS-CoV-2 infection rate in test [2] was 98.5% (inactive).
`Cc1ccc2c(Br)cc(Br)c(OC(=O)c3ccccc3)c2n1` [broxaldine] (0.833333 µM) gave a morphology score in test [1] of 0.246. For the same molecule, the SARS-CoV-2 infection rate in test [2] was 103% (inactive).
Take `NC1=N[C@@](c2cccc(-c3cncnc3)c2)(c2ccnc(C(F)F)c2)c2cccc(F)c21` (10 µM): the morphology score in test [1] is 0.163. Also, the SARS-CoV-2 infection rate in test [2] is 92.5% (inactive).
The molecule `COc1ccc(N(C(=O)Oc2c(C)cccc2C)c2ccnc(Nc3ccc(N4CCN(C)CC4)cc3)n2)c(OC)c1` (10 µM) returned a morphology score in test [1] of 0.0671. The SARS-CoV-2 infection rate in test [2] was 111% (inactive).
With `O=C/C=C/c1ccccc1` [cinnamaldehyde] (10 µM), in test [1], the morphology score was -0.0291. Besides, the SARS-CoV-2 infection rate in test [2] is 104% (inactive).
On the same counts, the results for `CCCCN(Cc1ccc(C(=O)NO)cc1)C(=O)Nc1ccccc1` [nexturastat-A] (0.833333 µM) are 0.112 and 105% (inactive).
In test [1], `O=C(O)C(O)C(O)C(=O)O` (configuration not stated) [tartaric-acid] (10 µM) came in with a morphology score of -0.0312. The SARS-CoV-2 infection rate in test [2] is 103% (inactive).
As for `COc1ccccc1OCC(O)CN1CCN(CC(=O)Nc2c(C)cccc2C)CC1` (configuration not stated) [ranolazine] (10 µM), the morphology score in test [1] came to 0.0908. In addition, the SARS-CoV-2 infection rate in test [2] was 101% (inactive).
The molecule `C#CC1(OCC(O)CN2CCN(c3cccc(C(F)(F)F)c3)CC2)CCCCC1` (configuration not stated) [terciprazine] (10 µM) returned a morphology score in test [1] of 0.107. Also, in test [2], the SARS-CoV-2 infection rate is 104% (inactive).
The matching figures for `CC(=O)O[C@]1(C(C)=O)CC[C@H]2[C@@H]3C=C(C)C4=CC(=O)CC[C@]4(C)[C@H]3CC[C@@]21C` [megestrol-acetate] (10 µM): 0.21 and 100% (inactive).
